Results on twelve compounds are retold here after PubChem BioAssay AID652044 (Broad Institute, 2013).

Measured potencies and affinities stand elsewhere. A number with no mark means an inactive call.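 Rule for the calls: active = cell-killing curve whose half-maximal dose falls at or below double the top accepted dose; inconclusive = flat fit with drops of 30 to 70%, or poor fit; inactive = the rest, including signal rises.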

The assay is described as follows: NIH3T3 fibroblast cytotoxicity, dose response, cytotoxicity control for PglD inhibitor project, cell-based, CellTiter-Glo luminescence, dry powder (AID 652044). The following applies: NIH3T3 viability, CellTiter-Glo ATP luminescence, 48 h; series mostly up to 26 µM; activity change, negative = cytotoxic: at the top concentration. (In ATP-based viability assays light output follows the ATP content of the culture.)
As for `CO[C@H]1CN(C)C(=O)c2cc(NC(C)=O)ccc2OC[C@@H](C)NC[C@@H]1C`, the “activity change, negative = cytotoxic” value is 5.85%.
`O=C(C[C@@H]1C[C@@H]2c3cc(NC(=O)NC4CCCCC4)ccc3O[C@@H]2[C@@H](CO)O1)NCc1cccnc1`: the “activity change, negative = cytotoxic” value was 2.95%.
The figure for `CC=Cc1ccc2n(c1=O)C[C@@H]1[C@@H](CO)[C@H](C(=O)NCCOC)[C@H]2N1Cc1nccs1` (mixture of isomers) is 7.23%; for `CC(=O)N[C@H]1CC[C@H](CC(=O)NCc2ccc(Cl)cc2)O[C@H]1CO` it is -2.34%.
Next, `C[C@H]1CN([C@@H](C)CO)C(=O)c2cccc(NC(=O)Nc3ccccc3)c2O[C@H]1CN(C)C`: -4.25%; `Cc1noc(C)c1NC(=O)Nc1cccc2c1O[C@H](CN(C)C(=O)Nc1cccc3ccccc13)[C@@H](C)CN([C@H](C)CO)C2=O`: 0.326%.
The figure for `CO[C@@H]1CN(C)C(=O)c2ccc(NS(C)(=O)=O)cc2OC[C@@H](C)N(C(=O)C2CCOCC2)C[C@H]1C` is 8.99% [at 23.5 µM].
Turning to `O=C(N[C@H]1C=C[C@@H](CC(=O)N2CCCCC2)O[C@H]1CO)c1ccc2c(c1)OCO2`, the “activity change, negative = cytotoxic” value is -2.65%.
The figure for `O=C(C[C@@H]1CC[C@@H]2[C@H](COC[C@@H](O)CN2Cc2ccc(F)cc2)O1)N1CCc2ccccc2C1` is 6.57%; for `CCC(=O)Nc1ccc2c(c1)OC[C@@H](C)N(Cc1ccccn1)C[C@@H](C)[C@H](OC)CN(C)C2=O` it is 6.56%; for `COCC#Cc1cnc2c(c1)C(=O)N([C@@H](C)CO)C[C@H](C)[C@@H](CN(C)C(=O)C1CCC1)O2` it is -10.5%.
The figure for `C/C=C/c1cnc2c(c1)C(=O)N([C@@H](C)CO)C[C@H](C)[C@@H](CN(C)C(=O)c1cccnc1)O2` is -12.1%.
